Data as given in PubChem BioAssay (NCATS).
Results filed as inconclusive are left out. The source made the active and inactive calls. The call rests on the fitted dose curve; in most records, active means well fitted inhibition curve with a large enough effect; inconclusive means small, poorly fitted or top-dose-only effect; inactive means flat fitted curve, though single readings scatter. Numbered stars: 1 amine (or outer) side, 2 acyl side, 3 side chain; on linkers, the order of the positions; unused ones are H or OH. Bridge positions count the residues as written; N and C are the ends. Square brackets hold non-standard residues; d marks the D form. Peptide text beside a SMILES is read from it. * marks the point of attachment. ξ: configuration not given here. ΔAla(Z-3-ureido) = NC(=O)N/C=C(\N)C(=O)O; X1 = NC1=NCCC(C(N[*:1])C(=O)[*:2])N1; ξβ3hOrn = NCCCC(N)CC(=O)*; Dap = NC[CH](N)C(=O)O

Legend:
Experiment in all cases: qHTS profiling for inhibitors of Plasmodium falciparum proliferation (AID 504749); further: nearly all actives have a fitted effect of over 60% in size
Conditions in all cases: P. falciparum in erythrocytes, SYBR Green DNA, 72 h; series mostly up to 28.7 µM
CP268 = tested on: CP268
In short: (§1)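 SYBR Green fluorescence (ex 485 nm, em 535 nm) reports parasite DNA after 72 h compound exposure of infected red cells at 0.3% parasitemia, 2.5% hematocrit; signal normalized to 0.29 uM artemisinin and vehicle wells.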

CP269 = tested on: CP269
In short: as §1

CP286 = tested on: CP286
In short: as §1

CP291 = tested on: CP291
In short: as §1

CP297 = tested on: CP297
In short: as §1

CP305 = tested on: CP305
In short: as §1

CP315 = tested on: CP315
In short: as §1

CP325 = tested on: CP325
In short: as §1

CP329 = tested on: CP329
In short: as §1

CP335 = tested on: CP335
In short: as §1

DIV14 = tested on: DIV14
In short: as §1

DIV17 = tested on: DIV17
In short: as §1

DIV30 = tested on: DIV30
In short: as §1

Dd2 = tested on: Dd2
In short: as §1

ECU = tested on: ECU
In short: as §1

FAB9 = tested on: FAB9
In short: as §1

GB4 = tested on: GB4
In short: as §1

HB3 = tested on: HB3
In short: as §1

ICS = tested on: ICS
In short: as §1

JCK = tested on: JCK
In short: as §1

N140 = tested on: N140
In short: as §1

P93_24 = tested on: P93_24
In short: as §1

P94_40 = tested on: P94_40
In short: as §1

PAD = tested on: PAD
In short: as §1

PC15 = tested on: PC15
In short: as §1

PC26 = tested on: PC26
In short: as §1

PC49 = tested on: PC49
In short: as §1

SC27B = tested on: SC27B
In short: as §1

TAB109 = tested on: TAB109
In short: as §1

TAB113 = tested on: TAB113
In short: as §1

TAB165 = tested on: TAB165
In short: as §1

W2 = tested on: W2
In short: as §1

Measured: Potency

NCCCC(N)CC(=O)NCC1NC(=O)C(CO)NC(=O)C(N)CNC(=O)C(C2CCN=C(N)N2)NC(=O)/C(=C/NC(N)=O)NC1=O (stereo not drawn) (H-[Dap]S[Dap](ξβ3hOrn)[ΔAla(Z-3-ureido)][X1]; lactam 1-C; configuration not given here)
inactive: CP268 | CP269 | CP286 | CP291 | CP297 | CP305 | CP315 | CP325 | CP329 | CP335 | DIV14 | DIV17 | DIV30 | Dd2 | ECU | FAB9 | GB4 | HB3 | ICS | JCK | N140 | P93_24 | P94_40 | PAD | PC15 | PC26 | PC49 | SC27B | TAB109 | TAB113 | TAB165 | W2
